Assay results taken from PubChem BioAssay (NCATS).
Inconclusive results are not listed. The source made the active and inactive calls. The call rests on the fitted dose curve; in most records, active means well fitted inhibition curve with a large enough effect; inconclusive means small, poorly fitted or top-dose-only effect; inactive means flat fitted curve, though single readings scatter.

Tests used:
[1] = tested on: CP269; test: qHTS profiling for inhibitors of Plasmodium falciparum proliferation (AID 504749); further: nearly all actives have a fitted effect of over 60% in size; conditions: P. falciparum in erythrocytes, SYBR Green DNA, 72 h; series mostly up to 28.7 µM
Method in brief: (§1)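 P. falciparum-infected erythrocytes (0.3% parasitemia, 2.5% hematocrit) incubated with compound 72 h at 37 C, 5% CO2. Parasite DNA detected by SYBR Green after lysis, overnight at room temperature; normalised to 0.29 uM artemisinin and DMSO.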

[2] = tested on: CP286; test: as above; conditions: P. falciparum in erythrocytes, SYBR Green DNA, 72 h; series mostly up to 28.7 µM
Method in brief: as §1

[3] = tested on: CP291; test: as above; conditions: P. falciparum in erythrocytes, SYBR Green DNA, 72 h; series mostly up to 28.7 µM
Method in brief: as §1

[4] = tested on: CP297; test: as above; conditions: P. falciparum in erythrocytes, SYBR Green DNA, 72 h; series mostly up to 28.7 µM
Method in brief: as §1

[5] = tested on: CP305; test: as above; conditions: P. falciparum in erythrocytes, SYBR Green DNA, 72 h; series mostly up to 28.7 µM
Method in brief: as §1

[6] = tested on: CP315; test: as above; conditions: P. falciparum in erythrocytes, SYBR Green DNA, 72 h; series mostly up to 28.7 µM
Method in brief: as §1

[7] = tested on: CP325; test: as above; conditions: P. falciparum in erythrocytes, SYBR Green DNA, 72 h; series mostly up to 28.7 µM
Method in brief: as §1

[8] = tested on: CP329; test: as above; conditions: P. falciparum in erythrocytes, SYBR Green DNA, 72 h; series mostly up to 28.7 µM
Method in brief: as §1

[9] = tested on: CP335; test: as above; conditions: P. falciparum in erythrocytes, SYBR Green DNA, 72 h; series mostly up to 28.7 µM
Method in brief: as §1

[10] = tested on: DFO2036; test: as above; conditions: P. falciparum in erythrocytes, SYBR Green DNA, 72 h; series mostly up to 28.7 µM
Method in brief: as §1

[11] = tested on: DIV14; test: as above; conditions: P. falciparum in erythrocytes, SYBR Green DNA, 72 h; series mostly up to 28.7 µM
Method in brief: as §1

[12] = tested on: DIV17; test: as above; conditions: P. falciparum in erythrocytes, SYBR Green DNA, 72 h; series mostly up to 28.7 µM
Method in brief: as §1

[13] = tested on: DIV30; test: as above; conditions: P. falciparum in erythrocytes, SYBR Green DNA, 72 h; series mostly up to 28.7 µM
Method in brief: as §1

[14] = tested on: Dd2; test: as above; conditions: P. falciparum in erythrocytes, SYBR Green DNA, 72 h; series mostly up to 28.7 µM
Method in brief: as §1

[15] = tested on: ECU; test: as above; conditions: P. falciparum in erythrocytes, SYBR Green DNA, 72 h; series mostly up to 28.7 µM
Method in brief: as §1

[16] = tested on: FAB9; test: as above; conditions: P. falciparum in erythrocytes, SYBR Green DNA, 72 h; series mostly up to 28.7 µM
Method in brief: as §1

[17] = tested on: GB4; test: as above; conditions: P. falciparum in erythrocytes, SYBR Green DNA, 72 h; series mostly up to 28.7 µM
Method in brief: as §1

[18] = tested on: HB3; test: as above; conditions: P. falciparum in erythrocytes, SYBR Green DNA, 72 h; series mostly up to 28.7 µM
Method in brief: as §1

[19] = tested on: ICS; test: as above; conditions: P. falciparum in erythrocytes, SYBR Green DNA, 72 h; series mostly up to 28.7 µM
Method in brief: as §1

[20] = tested on: JCK; test: as above; conditions: P. falciparum in erythrocytes, SYBR Green DNA, 72 h; series mostly up to 28.7 µM
Method in brief: as §1

[21] = tested on: N140; test: as above; conditions: P. falciparum in erythrocytes, SYBR Green DNA, 72 h; series mostly up to 28.7 µM
Method in brief: as §1

[22] = tested on: P93_24; test: as above; conditions: P. falciparum in erythrocytes, SYBR Green DNA, 72 h; series mostly up to 28.7 µM
Method in brief: as §1

[23] = tested on: P94_40; test: as above; conditions: P. falciparum in erythrocytes, SYBR Green DNA, 72 h; series mostly up to 28.7 µM
Method in brief: as §1

[24] = tested on: PAD; test: as above; conditions: P. falciparum in erythrocytes, SYBR Green DNA, 72 h; series mostly up to 28.7 µM
Method in brief: as §1

[25] = tested on: PC15; test: as above; conditions: P. falciparum in erythrocytes, SYBR Green DNA, 72 h; series mostly up to 28.7 µM
Method in brief: as §1

[26] = tested on: PC26; test: as above; conditions: P. falciparum in erythrocytes, SYBR Green DNA, 72 h; series mostly up to 28.7 µM
Method in brief: as §1

[27] = tested on: PC49; test: as above; conditions: P. falciparum in erythrocytes, SYBR Green DNA, 72 h; series mostly up to 28.7 µM
Method in brief: as §1

[28] = tested on: SC27B; test: as above; conditions: P. falciparum in erythrocytes, SYBR Green DNA, 72 h; series mostly up to 28.7 µM
Method in brief: as §1

[29] = tested on: TAB109; test: as above; conditions: P. falciparum in erythrocytes, SYBR Green DNA, 72 h; series mostly up to 28.7 µM
Method in brief: as §1

[30] = tested on: TAB113; test: as above; conditions: P. falciparum in erythrocytes, SYBR Green DNA, 72 h; series mostly up to 28.7 µM
Method in brief: as §1

[31] = tested on: TAB165; test: as above; conditions: P. falciparum in erythrocytes, SYBR Green DNA, 72 h; series mostly up to 28.7 µM
Method in brief: as §1

[32] = tested on: W2; test: as above; conditions: P. falciparum in erythrocytes, SYBR Green DNA, 72 h; series mostly up to 28.7 µM
Method in brief: as §1

[33] = tested on: astro; test: Drug repurposing screens with cells derived from glioblastoma tumor samples (AID 1345199); conditions: viability, ATP luminescence, 48 h; series mostly up to 45.9 µM; further: nearly all actives have a fitted effect of over 40% in size
Method in brief: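 Four patient lines of CD133+ GBM neurospheres were screened at several concentrations; hits were retested in those lines plus three slower-growing GBM lines, using 48-hour treatment and ATP-based viability.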

Measured: Potency
Potency means the concentration at half of the fitted maximal effect.

CCCCCCCCCC[N+](C)(C)CCCCCCCCCC
active: [1] 4.78 µM | [2] 2.51 µM | [3] 5.36 µM | [4] 6.75 µM | [5] 5.36 µM | [6] 16.9 µM | [7] 5.36 µM | [8] 6.75 µM | [9] 6.75 µM | [10] 5.01 µM | [11] 3.01 µM | [12] 3.01 µM | [13] 8.49 µM | [14] 8.91 µM | [15] 5.01 µM | [16] 5.01 µM | [17] 3.38 µM | [18] 7.94 µM | [19] 2 µM | [20] 10 µM | [21] 7.08 µM | [22] 5.01 µM | [23] 6.31 µM | [24] 8.91 µM | [25] 3.55 µM | [26] 5.36 µM | [27] 10 µM | [28] 5.01 µM | [29] 6.31 µM | [30] 5.01 µM | [31] 7.08 µM | [32] 1.51 µM | [33] 4.47 µM
